Compound activity as filed in PubChem.
In the library only some 11% were active in any assay of this set; here they are far more common.
HPGD block = qHTS Assay for Inhibitors of HPGD (15-Hydroxyprostaglandin Dehydrogenase); purified HPGD, NADH fluorescence kinetic, PGE2 substrate; Potency, µM, actives largely listed as inhibitors; 150,000 compounds, 4.3% hits; AID 894, 2007
Target sequence (P15428 whole entry, looked up): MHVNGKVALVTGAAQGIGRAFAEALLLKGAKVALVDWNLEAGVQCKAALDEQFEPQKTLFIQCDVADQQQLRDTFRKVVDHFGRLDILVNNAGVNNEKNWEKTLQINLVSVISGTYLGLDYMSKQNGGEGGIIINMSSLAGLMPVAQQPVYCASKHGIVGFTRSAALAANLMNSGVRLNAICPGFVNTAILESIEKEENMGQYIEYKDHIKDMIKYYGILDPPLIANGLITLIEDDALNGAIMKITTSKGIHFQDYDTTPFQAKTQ
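20 nM HPGD preincubated 15 min at room temperature with compound in 50 mM Tris-HCl pH 8, 0.01% Tween 20. Started with 1 mM NAD+ and 30 uM prostaglandin E2; NADH fluorescence (360/450 nm) read 5 times over 30-s intervals, last minus first.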
ALDH1A1 inh = qHTS Assay for Inhibitors of Aldehyde Dehydrogenase 1 (ALDH1A1); 220,000 compounds, 7.3% hits; Purified ALDH1A1, NADH fluorescence, propionaldehyde substrate; Potency, µM (doses to about 75.3 µM), most hits filed as inhibitors; AID 1030, 2008
KDM4E inh = qHTS Assay for Inhibitors of Human Jumonji Domain Containing 2E (JMJD2E). Lysine-specific demethylase 4E (Homo sapiens), B2RXH2. JMJD2E catalytic domain, FDH-coupled NADH fluorescence (FDH is formaldehyde dehydrogenase). 230,000 compounds, 1.6% hits. AID 2147, 2009. Potency, µM (series often up to 57.1 µM), most hits filed as inhibitors; note: nearly all actives have a fitted effect of over 50% in size
Target sequence (B2RXH2 1-337 limits assumed): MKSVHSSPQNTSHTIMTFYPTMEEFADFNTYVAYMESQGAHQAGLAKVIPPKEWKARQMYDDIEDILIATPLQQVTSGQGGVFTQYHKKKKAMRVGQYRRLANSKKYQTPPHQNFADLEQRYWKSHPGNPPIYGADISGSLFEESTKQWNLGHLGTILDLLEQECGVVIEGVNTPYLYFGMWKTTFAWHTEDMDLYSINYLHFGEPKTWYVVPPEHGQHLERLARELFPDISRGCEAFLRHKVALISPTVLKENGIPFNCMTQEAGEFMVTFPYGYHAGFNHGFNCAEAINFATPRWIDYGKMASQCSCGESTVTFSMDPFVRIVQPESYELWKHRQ
PNC inhibitor = High Content Assay for Compounds that inhibit the Assembly of the Perinucleolar Compartment | PC3M PTB-GFP, PNC prevalence imaging, 16 h; stronger effect = lower value | 140,000 compounds, 3.1% hits | activity change (PNC), negative = inhibition, % at 10 µM;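 active = readout at or below -70, meaning at least 70% loss of cells showing the perinucleolar compartment, a nuclear body marking cancer cells; inconclusive = readout between -30 and a set limit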
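Compounds are pinned in duplicate onto adhered PC3M cells stably expressing GFP-tagged PTB and incubated 16 h at 37 C. Cells are then fixed, nuclei stained with Hoechst, and PNC-positive cells counted.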
Numbers stand for hits; . = inactive; ? = inconclusive; / = not tested or not shown; [ ] = dose if it differs, or a comment. Unless noted, calls come from the whole dose curve; as a rule, active = well fitted inhibition curve with a large enough effect (not every such curve was filed as active); inconclusive = small, poorly fitted or top-dose-only effect, or another doubt; inactive = no such curve, though single readings can be large or run the other way.

SMILES | HPGD block | ALDH1A1 inh | KDM4E inh | PNC inhibitor
Cc1cc(C)n(S(=O)(=O)c2ccc(C(C)(C)C)cc2)n1 | 20µM | 13µM | . | ?
Nc1cc(S(N)(=O)=O)ccc1SSc1ccc(S(N)(=O)=O)cc1N | 5µM | 2µM | / | /
COc1ccc(CCCO[C@@H](Cn2ccnc2)c2ccc(OC)cc2)cc1 | . | ? | . | /
O=S1(=O)[C@H]2C[C@@H]3CC[C@]2(CN1Cc1cccc(F)c1)O3 | / | / | . | /
COc1cccc(C(C(=O)NCC2CCCO2)N(CC2CCCO2)C(=O)CN2C(=O)c3ccccc3S2(=O)=O)c1 (stereo not given) | / | 14µM | ? | /
C=CCOc1c(CNc2ccc(S(N)(=O)=O)cc2)cccc1OC | . | . | . | .
Cc1cc(C)n(-c2nc3ccccc3nc2N2CCN(C(=O)c3ccccc3)CC2)n1 | . | 13µM | . | .
CC(c1ccccc1)N1CC(C(=O)N2CCN(c3ccc(F)cc3)CC2)CC1=O (stereo not given) | . | . | . | .
C=CCNC(=O)C(=O)N/N=C/c1cccc(Br)c1 | / | . | . | /
COc1ccc(C(=O)N/C(=C\c2cccc([N+](=O)[O-])c2)C(=O)Nc2cccc(C(=O)O)c2)cc1 | / | 13µM | . | /
CC1CC(C)(C)NC(=S)N1CCC(=O)NCCc1ccc(Cl)cc1 (stereo not given) | / | ? | . | /
CCc1ccc(OS(=O)(=O)c2cn(C)c(=O)n(C)c2=O)cc1 | / | . | . | /
Cc1cc(C)c2c(SCc3ccc(Cl)cc3Cl)nc(N)nc2n1 | . | .[13.5 µM] | / | /
Cc1cc(S(=O)(=O)N(Cc2cccs2)Cc2ccccc2F)ccc1-n1cnnn1 | . | . | ? | .
Cc1ccc(Nc2nc(CSc3nnc(-c4ccc(F)cc4)n3C)cs2)cc1 | . | ? | . | .
CCN(CC)S(=O)(=O)c1cc(C(=O)Nc2ccccc2[N+](=O)[O-])ccc1Cl | . | . | . | .
N#C/C(=C\NC(=S)c1ccncc1)c1nc2ccccc2s1 | . | ? | / | /
CCOC(=O)/C(C#N)=C/c1cc2ccccc2nc1N1CCCCC1 | / | 19µM | . | /
O=C(CSc1ncn[nH]1)c1cccc([N+](=O)[O-])c1 | ? | ? | 7.9µM | .
Cc1ccc(C)c(NC(=O)CSc2nnc(CCCCCNC(=O)OC(C)(C)C)o2)c1 | 18µM | 9.5µM | . | .
COc1ccc(NC(=O)C2CCCO2)cc1 (stereo not given) | 25µM | . | . | ?
CC(NC(=O)C1CCCO1)c1ccccc1 (stereo not given) | 18µM | . | . | .
Cn1c(=O)c2[nH]c(-c3ccccc3Cl)c(O)c2n(C)c1=O | . | . | . | .
Cc1ccc(-c2nnc(N3CCN(C(=O)CN4CCOCC4)CC3)c3ccccc23)cc1 | . | 18µM | . | ?
Cc1ccc(NC(=O)c2ccccc2O)cc1 | . | . | . | -100
SMILES | HPGD block | ALDH1A1 inh | KDM4E inh | PNC inhibitor
O=C(O)CCN1C(=O)C2C3CC(C2C1=O)C1C(c2ccccc2)c2sc(=O)[nH]c2SC31 (stereo not given) | / | . | . | /
c1ccc(Cc2nnc3sc(-c4ccc5c(c4)OCCO5)nn23)cc1 | ? | ? | ? | .
COc1ccc(C(=O)c2ccccc2)c(O)c1O | . | . | 22.4µM | /
Cc1c(Cc2ccc3c(c2)OCO3)sc(NC(=O)c2cccc3ccccc23)c1C(N)=O | 14.1µM | 14.1µM | ? | .
O=C(CNC(=O)c1cccs1)N/N=C/c1ccc(O)cc1O | / | . | 3.2µM | /
O=C(c1cc([N+](=O)[O-])[nH]n1)N1CCSCC1 | / | / | . | /
O=C(NCc1cccs1)[C@@H]1CSC2c3ccccc3C(=O)N21 (stereo not given in full) | . | . | . | .
O=C(C1CC1c1ccccc1)N1CCN(c2cccc(Cl)c2)CC1 (stereo not given) | . | 20µM | . | .
COc1ccc(Cl)cc1N(CC(=O)Nc1ccc2c(c1)OCO2)S(C)(=O)=O | . | . | . | .
CCn1c(=O)cc(OCC(=O)N2CCN(C(=O)c3ccco3)CC2)c2ccccc21 | . | 18µM | . | .
CC(CC(=O)O)Nc1ccccc1O (stereo not given) | / | . | 20µM | /
Nc1sc2c(c1C(=O)NCCc1ccccc1)CCC2 | / | 20µM | . | /
O=C(c1nc(-c2ccccc2)n(-c2ccccc2)n1)N1CCCCCC1 | . | 8.91µM | . | .
Cc1ccc(CN2C(=O)C(C)(C)Oc3ccc(C(=O)N4CCCCC4)cc32)cc1 | 31.6µM | . | . | .
CCOC(=O)N1CCN(CCC(=O)c2ccc(OC)cc2)CC1 | / | 0.71µM | . | /
COC(=O)N1CCc2cc(OC)c(OC)cc2C1Cc1ccc(OC)cc1 (stereo not given) | / | .[13.5 µM] | / | /
C=CCNC(=O)CCCOc1ccc(C)cc1 | 7.1µM | . | . | .
CCC[C@@H]1C[C@@]1(CCC)C(NP(=O)(c1ccccc1)c1ccccc1)c1ccc(Cl)cc1 (stereo not given in full) | . | . | 25µM | /
CC(CC(C)C(=O)Nc1ccccc1C(C)(C)C)C(=O)O (stereo not given) | . | . | . | .
O=C(COC(=O)Cc1c(Cl)cccc1Cl)NCCC1=CCCCC1 | 13µM | . | . | .
CCOc1ccc(N2C(=O)CC(NCc3ccc(F)cc3)C2=O)cc1 (stereo not given) | . | ? | . | ?
COc1ccc(-c2nc3oc4cc(OC)ccc4c(=O)c3c(=O)n2Cc2ccco2)cc1 | ? | ? | ? | .
Cc1c(C(=O)N2CCN(c3ccccn3)CC2)oc2ccccc12 | . | 14µM | . | .
Oc1ccc(Cc2cc(Cl)cc(Cl)c2O)cc1Cl | . | .[13.5 µM] | / | /
O=C(CSc1nc2ccccc2c(=O)n1CCCN1CCOCC1)NC12CC3CC(CC(C3)C1)C2 | / | ? | . | /
SMILES | HPGD block | ALDH1A1 inh | KDM4E inh | PNC inhibitor
Cc1cccc(-n2c(O)c(C=NC3CCS(=O)(=O)C3)c3ccccc3c2=O)c1 (stereo not given) | . | 16µM | . | .
O=C(Cc1ccccc1)NNC(=O)c1ccccc1C(=O)O | / | / | . | /
COc1ccc(-n2nc(C(=O)NCc3ccco3)c3ccccc3c2=O)cc1 | ? | ? | ? | -83.9
CC(C)NC(=O)NC(=O)COC(=O)C1(C)CC1(Cl)Cl (stereo not given) | / | . | . | /
O=C(COC(=O)/C=C/c1ccc(Cl)cc1)NCCC1=CCCCC1 | . | . | . | -90
COc1cccc(C2c3c(oc4ccc(F)cc4c3=O)C(=O)N2CCCN2CCOCC2)c1 (stereo not given) | . | . | . | .
C=CCNC(=O)CCCOc1cc(C)ccc1C | 14µM | . | . | .
CCCCN(C)S(=O)(=O)c1c(C)[nH]c(=O)[nH]c1=O | . | . | . | .
Cc1c(C(=O)N(C)C2CCCCC2)sc2nc3ccc(N)cc3n12 | 8.9µM | ? | / | /
CCSc1ccccc1C(=O)Nc1cccnc1 | . | . | . | -100
COc1ccc(NC(=O)C(OC(=O)c2ccc([N+](=O)[O-])o2)c2ccccc2)cc1Cl (stereo not given) | . | 2.51µM | . | .
CCOc1ccc(OCC)c(NC(=O)CN(c2ccc(C)cc2)S(=O)(=O)c2c(C)noc2C)c1 | . | . | . | .
CC(C)(C)NS(=O)(=O)c1ccc(Oc2ncc(C(F)(F)F)cc2Cl)cc1 | . | . | . | .
Cc1ccc(C(=O)c2cc(C)sc2N)cc1 | / | . | . | /
COc1ccc(S(=O)(=O)N(C)C)cc1NCC(=O)Nc1ccc(Br)cc1F | . | 11µM | . | .
O=C(CC1SC(=Nc2ccccc2)N(CCc2ccccn2)C1=O)Nc1ccc(F)cc1 (stereo not given) | . | . | . | ?
